MARV entry inh = inhibitors of Marburg virus binding or entry into cells; Marburg virus pseudotype entry/binding inhibition, cell-based; Potency, µM (doses to about 49.2 µM), for the others: top-dose activity change, negative = inhibition, hits mostly inhibitors; 6.5% of 18,000 active; AID 720532
LASV entry inh = blocks Lassa virus binding or cell entry; Lassa virus pseudotyped entry inhibition, cell-based qHTS; Potency, µM (top dose mostly 49.2 µM), inactives show top-dose activity change, negative = inhibition, most hits filed as inhibitors; 4.1% of 18,000 active
An asterisk follows results filed as active; ? = inconclusive; nt = no result shown; ! = repeats disagree; [ ] = dose if it differs, or a comment. Hits are enriched below; roughly 8% of the tested compounds scored in any of these assays. Calls come from the whole dose curve; tested in HEK293 cells. % is set by controls: 0 for no effect and ±100 for the full control effect; potency is the fitted concentration of half-maximal effect.

SMILES	MARV entry inh	LASV entry inh
NS(=O)(=O)c1ccc(N=Nc2c(O)[nH]c3ccc(C(=O)NCCc4cnc[nH]4)cc23)cc1	28.8%	?
O=[N+]([O-])c1ccc(-c2nc(-c3ccc(F)cc3)c(-c3ccncc3)[nH]2)cc1	11.2µM*	-16.0%
O=C(OCc1cn([C@@H]2C[C@H](c3ccccc3)N(CC3CCCCC3)C[C@@H]2O)nn1)c1ccccc1	-29.2%	-21.4%
Cc1ccccc1CN1[C@@H](CC(C)C)COc2c(Cl)cccc2S1(=O)=O	-24.2%	14.7%
C=C(C)[C@]12C[C@@H](C)[C@@]34O[C@](Cc5ccccc5)(O[C@@H]1[C@@H]3C=C(COC(=O)Cc1ccc(O)c(OC)c1)C[C@]1(O)C(=O)C(C)=C[C@@H]41)O2	15.8µM*	?
CCN1C(=NCc2cc(OC)c(OC)c(OC)c2)NC(c2ccccc2)C(C(=O)OC)=C1C (configuration not stated)	43.0%[8.59 µM]	-2.9%[8.59 µM]
COC(=O)[C@]1(C)CC[C@@]2(C)CC[C@@]3(C)C4=CCc5c(cc(O)c(O)c5C)[C@]4(C)CC[C@@]3(C)C2C1 (some centres not stated)	?	17.8µM*
CC(=O)OC[C@H]1O[C@H](CC=NO[C@H](C)c2cn([C@@H]3COC[C@@H]3O)nn2)C=C[C@@H]1OC(C)=O	-12.4%[8.59 µM]	-2.9%[8.59 µM]
O=C(c1cccs1)N1C[C@H](O)[C@H](n2cc(C3CC3)nn2)C[C@@H]1c1ccc(Cl)cc1	21.5%	nt
CC(=O)[C@@]1(O)CC[C@H]2[C@@H]3CCC4=CC(=O)CC[C@]4(C)[C@H]3CC[C@@]21C	-5.8%	-29.8%
CC1=C[C@@H](C)OC2(C1)C(=O)N(CC1CC1)c1cccc(Br)c12 (some centres not stated)	2.7%[8.59 µM]	2.2%[8.59 µM]
Oc1ccc(/C=C\c2cc(O)cc(O)c2)cc1	11.2µM*	10µM*
COc1ccccc1CNCCCCCCNCCCCCCCCNCCCCCCNCc1ccccc1OC	7.94µM*	?
COCC(=O)Nc1cc(C(=O)N2CCN(C)C(c3ccccc3)C2)c2c(c1)nc(-c1ccncc1)n2C (configuration not stated)	15.7%	-4.5%
CC=Cc1cc2ccccc2c2c(C(=O)OC)c(C(=O)OC)c(C(=O)OC(C)(C)C)n12	?	-15.2%[8.59 µM]
Fc1ccc(-c2c(-c3ccncc3)nc3n2CCS3)cc1	?	33.5%
C[C@]12CC[C@@H]3c4ccc(O)cc4CC[C@H]3[C@@H]1CC[C@@H]2O	6.6%	14.1µM*!
CC12CC3CC(C)(C1)CC(N)(C3)C2	-11.2%	35.5µM*!
C(=C\c1ccccc1)/CN1CCN(CCOC(c2ccccc2)c2ccccc2)CC1	8.91µM*	31.6µM*
CCOC(=O)NN=C1C[C@@H](O)[C@@H](O)[C@@H]2[C@H]3C(=O)N(C4CCCCC4)C(=O)[C@@H]3CC[C@@H]12	-24.9%[8.59 µM]	nt
O=C(Nc1cccc(C(=O)NC2CC2)c1)c1ccccc1	43.3%	11.3%
NC(=O)c1ccc2c(-c3ccnc(NCCCO)n3)c(-c3ccc(F)cc3)nn2c1	?	-16.9%
C[n+]1ccc(/C=C/c2ccc3ccccc3c2)cc1	?	11.2µM*
C(#C[C@@H]1C=C[C@H]2OC(c3ccccc3)OC[C@H]2O1)c1ccccc1 (some centres not stated)	15.5%[8.59 µM]	1.9%[8.59 µM]
C=CCc1ccccc1OCC(O)CNC(C)C (configuration not stated)	11.2µM*	1.1%
SMILES	MARV entry inh	LASV entry inh
C#CCN1C(=O)[C@]2(OCCC=C[C@H]2C)c2c(Br)cccc21	?	0.7%[8.59 µM]
CCCCC(=O)O[C@H]1CC[C@H]2[C@@H]3CCc4cc(O)ccc4[C@H]3CC[C@]12C	-14.7%	?
CCN(CC)CC(O)CN1CCCCc2nc(C)c(C)cc21 (configuration not stated)	-8.4%[8.59 µM]	-17.4%[8.59 µM]
CN(C)Cc1ccccc1-c1nc(NCc2ccccc2)c2ccccc2n1	10µM*	?
Fc1ccc(C(c2ccc(F)cc2)N2CCN(C/C=C/c3ccccc3)CC2)cc1	2.51µM*	31.6µM*!
N=C(N)SCCN=C(N)N	6.6%	-4.5%
CC(C)=CCCC(C)=CC=CC1=CC2(C)CC1(C)C(C=C(C)CCC=C(C)C)CC2=O (configuration not stated)	?	3.0%[8.59 µM]
COc1ccc(CN2C[C@]3(CO)OC(CO)C[C@H]3[S+]2(=O)[O-])cc1 (some centres not stated)	20.4%	13.4%
O=C(c1cccs1)N1C[C@@H](O)[C@@H](n2cc(-c3ccc(F)cc3)nn2)C[C@@H]1c1ccccc1	-21.0%	-25.9%
Nc1ccc(S(=O)(=O)Nc2ccccc2)cc1	6.3%	-14.3%
CO/N=C(\C(=O)N[C@@H]1C(=O)N2C(C(=O)O)=C(CSC(=O)c3ccco3)CS[C@H]12)c1csc(N)n1	12.8%	-9.1%
CC(=O)N[C@H]1C(O[C@@H]2O[C@H](C[C@@H](O)[C@H]3O[C@@H](N4CCC(=O)NC4=O)[C@H](O)[C@@H]3O)[C@H](O)[C@H](O)[C@H]2NC(=O)/C=C/CCCCCCCCCCC(C)C)OC(CO)[C@@H](O)[C@@H]1O (some centres not stated)	4.47µM*	?
CN1Cc2ccccc2[C@@H]2c3cccc4[nH]cc(c34)C[C@H]21	8.91µM*	10µM*
CC(=O)C1=C(C)N(Cc2ccccc2)C(=O)NC1c1cccc(F)c1 (configuration not stated)	-4.6%[8.59 µM]	-7.3%[8.59 µM]
CNCCC(Oc1ccccc1OC)c1ccccc1 (configuration not stated)	?	-0.1%
CCCCCCCCN[C@@H](C)[C@H](O)c1ccc(SC(C)C)cc1	11.2µM*	-5.1%[17.8 µM]
CN1CCN(C2CN(Cc3ccccc3)S(=O)(=O)C2)CC1 (configuration not stated)	20.9%	12.9%
CO/C=C(/C(=O)OC)c1ccccc1Oc1cc(Oc2ccccc2C#N)ncn1	28.2µM*	22.4µM*
COC(=O)[C@@]1(C=C2c3ccc(F)cc3[C@@H](OC)[C@@H]2C)[C@@H]2C=CC[C@@H]21	?	8.0%[8.59 µM]
COc1cc2ncnc(Nc3ccc(Cl)cc3F)c2cc1OC	-4.4%	-0.2%
O=S1(=O)CC(N2CC=CC2)CN1Cc1cn(Cc2ccc(C(F)(F)F)cc2)nn1 (configuration not stated)	17.9%	6.9%
CCc1nc(CN2CCOc3ccc(C(O)C4CCCCC4)cc3C2)c(C)[nH]1 (configuration not stated)	12.6µM*	?
COC(=O)C1(C(=O)OC)CC=CCc2ccccc2[C@H]1C[N+](=O)[O-]	3.3%[8.59 µM]	-7.8%[8.59 µM]
CN1CCN(C2Cc3ccccc3Sc3ccc(S)cc32)CC1 (configuration not stated)	12.6µM*	?
COC(=O)C1=C(C(=O)OC)[C@@H]2Nc3ccccc3[C@@]23C[C@@H](C(=O)OC)N(C(=O)NC(C)(C)C)C3=N1	1.5%[8.59 µM]	5.4%[8.59 µM]
SMILES	MARV entry inh	LASV entry inh
CN1C[C@H](C(=O)N[C@]2(C)O[C@]3(O)[C@H]4CCCN4C(=O)[C@H](Cc4ccccc4)N3C2=O)C[C@H]2c3cccc4[nH]cc(c34)C[C@@H]21	?	1.8%[17.8 µM]
COc1cccc(CO[C@H]2C=C[C@@H](c3ccccc3)O[C@H]2CBr)c1	31.3%[8.59 µM]	23.9%[8.59 µM]
COC(=O)C1=C(C)N(Cc2ccccc2)C(=S)NC1c1ccccc1 (configuration not stated)	5.8%[8.59 µM]	0.1%[8.59 µM]
CN(C)Cc1ccccc1-c1cncnc1NCc1ccccc1	-24.8%	-4.8%
COc1ccc(-c2nc(-c3ccccc3)oc2NC2CCCCC2)cc1	31.5%[8.59 µM]	11.8%[8.59 µM]
Cc1c2ccncc2c(C)c2c1[nH]c1ccccc12	4.47µM*	0.2%[17.8 µM]
C[C@@H](ON=C1[C@H]2CCn3c(=O)n(-c4ccccc4)c(=O)n3[C@@H]2[C@H](O)[C@@H]2O[C@H]12)c1cn([C@H](CO)Cc2ccccc2)nn1	-23.2%[8.59 µM]	nt
O=C(OCc1cn([C@H]2CN(C(=O)c3cccs3)[C@@H](c3ccc(Cl)cc3)C[C@H]2O)nn1)c1ccccc1	-8.9%	-12.3%

Source: PubChem (National Center for Advancing Translational Sciences (NCATS))
